High-throughput results from PubChem.
Mcl1-Bid inh: Mcl-1/Bid interaction inhibition | TR-FRET Mcl-1/Bid-Dy647 peptide binding, 1536-well | 220,000 tested, 0.97% active | inhibition, % at 21.7 µM;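 active = compounds that cut the binding signal by more than half at the single screening dose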;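 note: His-tagged Mcl-1 with europium anti-His antibody binding Bid BH3 peptide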
Target sequence (Q07820 whole entry, looked up): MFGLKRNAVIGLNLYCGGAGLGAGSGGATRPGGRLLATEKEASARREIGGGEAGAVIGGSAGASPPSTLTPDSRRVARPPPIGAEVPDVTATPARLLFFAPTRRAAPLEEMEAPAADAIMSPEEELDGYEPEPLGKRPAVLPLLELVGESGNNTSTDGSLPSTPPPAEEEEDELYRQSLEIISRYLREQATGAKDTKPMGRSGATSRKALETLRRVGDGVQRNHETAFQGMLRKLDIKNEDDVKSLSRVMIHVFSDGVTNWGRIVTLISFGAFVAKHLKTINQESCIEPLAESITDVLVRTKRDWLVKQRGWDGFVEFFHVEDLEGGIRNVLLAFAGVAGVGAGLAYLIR
MCL1-BIM inh: inhibitors of human MCL1 binding to BIM-BH3 peptide. Q07820. GST-MCL1 / FITC-Bim-BH3 fluorescence polarization. inhibition, % at 10.9 µM. 320,000 tested, 0.68% active;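 active = inhibition above the mean inhibition of all tested compounds plus 3 SD, set per campaign, cut at about 40% in these data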;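 note: higher means more loss of mP so more displacement of Bim peptide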
GLD-1 RNA inh: GLD-1-TGE RNA interaction inhibition (C. elegans); Q17339; purified GLD-1 + fluorescein TGE RNA, fluorescence polarization; inhibition, % at 5.96 µM; 320,000 tested, 0.44% active; AID 2280;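 active = percent inhibition above a per-plate cutoff, the plate mean of test compounds plus 3 SD, cut at about 30% in these data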
Bim-Mcl-1: disrupts Bim peptide binding to human Mcl-1; AID 1009; Bead-based flow cytometry, Bim peptide-Mcl-1 binding; 190,000 tested, 0.1% active; inhibition, % at 10 µM; in the data active = inhibition above about 40%
BCLXL inh: inhibitors of human Bcl-xL; GST-Bcl-xL / FITC-Bim BH3 peptide fluorescence polarization; Q07817; inhibition, % at 10.9 µM; AID 2129; 320,000 tested, 0.7% active;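 active = inhibition above the mean of all tested compounds plus 3 SD, cutoff set per campaign, cut at about 30% in these data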;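 note: inhibitors lower millipolarization by displacing the labeled peptide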
Target sequence (Q07817 whole entry, looked up): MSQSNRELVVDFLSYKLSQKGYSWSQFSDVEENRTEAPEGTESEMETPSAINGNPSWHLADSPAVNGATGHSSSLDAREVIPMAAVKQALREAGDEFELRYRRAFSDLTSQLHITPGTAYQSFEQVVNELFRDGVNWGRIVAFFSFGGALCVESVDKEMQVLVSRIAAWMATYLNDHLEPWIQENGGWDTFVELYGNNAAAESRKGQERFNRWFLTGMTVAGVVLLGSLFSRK
Mcl1-Noxa inh: Mcl-1/Noxa interaction inhibition; TR-FRET Mcl-1/Noxa peptide binding, 2 h; inhibition, % at 21.7 µM; 220,000 tested, 1.5% active; AID 1022;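 active = compounds that cut the protein-peptide binding signal by more than 50% relative to plate controls in a single-dose test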;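 note: His-tagged Mcl-1 with rhodamine Noxa BH3 peptide and terbium anti-His antibody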
BCLXL inh confirm: Bcl-xL (human) inhibition, MCL1 counter-screen confirmation; shares compounds with MCL1-BIM inh; GST-Bcl-xL / FITC-Bim BH3 peptide FP binding; inhibition, % at 10.9 µM; 1,700 tested, 54% active;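 active = inhibition above a cutoff equal to the mean inhibition of all tested compounds plus 3 SD, cut at about 30% in these data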
MCL1 inh confirm: confirmation of human MCL1 and BIM-BH3 interaction inhibitors. inhibition, % at 10.9 µM. 1,700 tested, 61% active. GST-MCL1 / FITC-Bim-BH3 fluorescence polarization. shares compounds with MCL1-BIM inh;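 active = inhibition above the average of all tested compounds plus 3 SD, cut at about 40% in these data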
Large screens that a line does not name were inactive (follow-up assays come after a bar, where shown). The list is not random: actives were taken first. Their share in the collection is about 2.3%.

CCN(c1ccc(OC)cc1)S(=O)(=O)c1nnc(NC(=O)CC(C)C)s1	none (no result: Mcl1-Bid inh, Bim-Mcl-1, Mcl1-Noxa inh)
O=C(CSc1nc(C2CC2)nc2ccccc12)N1c2ccccc2Sc2ccc(C(F)(F)F)cc21	MCL1-BIM inh 47 | BCLXL inh confirm inactive | MCL1 inh confirm inactive
O=C(NCCC1CCCCN1S(=O)(=O)c1ccccc1)C(=O)Nc1ccc(F)cc1F (stereo unspecified)	none (no result: Mcl1-Bid inh, Bim-Mcl-1, Mcl1-Noxa inh)
Cc1ccc2[nH]c(=O)c(C3C(C#N)=C(N)Oc4c3ccc3cccnc43)cc2c1 (stereo unspecified)	Mcl1-Bid inh 60, MCL1-BIM inh 44 | BCLXL inh confirm 37 | MCL1 inh confirm 58
[O-][n+]1c2ccccc2c2n1CCCN=C2c1ccc(Cl)cc1	none (no result: Mcl1-Bid inh, Bim-Mcl-1, Mcl1-Noxa inh)
CC(=O)N1CCc2c(sc(NC(=O)c3ccc(S(=O)(=O)N(C)C)cc3)c2C#N)C1	MCL1-BIM inh 41 (no result: Mcl1-Bid inh, Bim-Mcl-1, Mcl1-Noxa inh) | BCLXL inh confirm 38 | MCL1 inh confirm inactive
CC1CCCC(NC(=O)CCNC(=O)c2ccc([N+](=O)[O-])cc2)C1C (stereo unspecified)	none (no result: Mcl1-Bid inh, Bim-Mcl-1, Mcl1-Noxa inh)
COc1ccc2nc(N3CCCC3)c(C#N)cc2c1	MCL1-BIM inh 67, GLD-1 RNA inh 49, BCLXL inh 74 | BCLXL inh confirm 115 | MCL1 inh confirm 130
O=c1ccc2cc3c4c(c2o1)CCCN4CCC3	MCL1-BIM inh 105, GLD-1 RNA inh 89, BCLXL inh 97 | BCLXL inh confirm 155 | MCL1 inh confirm 182
Cc1nnc(C)c2c(C)n(-c3ccccc3N)c(C)c12	MCL1-BIM inh 94, GLD-1 RNA inh 46, BCLXL inh 96 | BCLXL inh confirm inactive | MCL1 inh confirm inactive
COc1ccc(C2C(C(=O)c3cccs3)=C(O)C(=O)N2c2nnc(C)s2)cc1OC (stereo unspecified)	MCL1-BIM inh 83, GLD-1 RNA inh 70, BCLXL inh 84 | BCLXL inh confirm 128 | MCL1 inh confirm 154
N#C/C(=C\c1cccc([N+](=O)[O-])c1)C(=O)NCC1CCCO1 (stereo unspecified)	MCL1-BIM inh 50, BCLXL inh 61 | BCLXL inh confirm inactive | MCL1 inh confirm inactive
COc1cc(NC(=S)N2CCN(CCO)CC2)cc(OC)c1	MCL1-BIM inh 82, BCLXL inh 73 (no result: Mcl1-Bid inh, Bim-Mcl-1, Mcl1-Noxa inh) | BCLXL inh confirm inactive | MCL1 inh confirm inactive
O=C(CCCN1C(=O)/C(=C/c2cccs2)SC1=S)Nc1ccc(O)c(C(=O)O)c1	none (no result: MCL1-BIM inh, GLD-1 RNA inh, BCLXL inh)
CCOC(=O)CN1C(=O)S/C(=C/c2ccc(OC)c([N+](=O)[O-])c2)C1=O	none
N#CC(C#N)=C1C=CC=CN1/C(=C\c1ccccc1)C(=O)c1cccs1	MCL1-BIM inh 42, Mcl1-Noxa inh 63 | BCLXL inh confirm 37 | MCL1 inh confirm 65
NC(=O)c1c(NC(=O)C2CC=CCC2C(=O)O)sc2c1CCCCC2 (stereo unspecified)	MCL1-BIM inh 41 (no result: Mcl1-Bid inh, Bim-Mcl-1, Mcl1-Noxa inh) | BCLXL inh confirm inactive | MCL1 inh confirm inactive
CCN1CCc2c(sc(NC(=O)Cc3ccccc3)c2C(N)=O)C1	none (no result: Mcl1-Bid inh, Bim-Mcl-1, Mcl1-Noxa inh)
CCOC(=O)C1=C(O)/C(=C/c2ccc(OCC(=O)O)c(OC)c2)SC1=Nc1ccc(OCC)cc1	none
O=S(=O)(Nc1ccc2nc(-c3ccc(Br)o3)[nH]c2c1)c1ccccc1	Mcl1-Noxa inh 52.1 (no result: MCL1-BIM inh, GLD-1 RNA inh, BCLXL inh)
COc1cc([N+](=O)[O-])c2ncsc2c1	none
O=C(Nc1cc(Cl)ccc1Cl)c1noc2c1CCCC2	none (no result: Bim-Mcl-1)
O=C1COc2ccc(S(=O)(=O)N3CCC(C(=O)NCc4ccccc4)CC3)cc2N1	none (no result: Mcl1-Bid inh, Bim-Mcl-1, Mcl1-Noxa inh)
COc1ccc(/C=N/Nc2nc3ccccc3s2)cc1O	none (no result: MCL1-BIM inh, GLD-1 RNA inh, BCLXL inh)
CC(=O)Nc1ccc2nc3c(=O)n(C)c(=O)n(C)c3nc2c1	MCL1-BIM inh 190, GLD-1 RNA inh 65, BCLXL inh 132, Mcl1-Noxa inh 58 (no result: Bim-Mcl-1) | BCLXL inh confirm 146 | MCL1 inh confirm 190
Cc1ccc(NC2c3ncccc3C(=O)N2Cc2ccc(F)cc2)cc1 (stereo unspecified)	Mcl1-Bid inh 50.5
